High-throughput results deposited in PubChem by Fisher Drug Discovery Resource Center.
mcGAS RapidFire – inhibitors of Mus musculus cyclic GMP-AMP synthase, initial high-throughput assay, cell-free, RapidFire MS; Q8C6L5; recombinant mouse cGAS, cGAMP by RapidFire MS; inhibition, % at 12.5 µM; 130,000 compounds, 0.18% hits;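 active = inhibition of cGAS enzyme activity at or above 60%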;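 also: enzyme stimulated by 45 bp dsDNA with ATP and GTP substrates; cGAMP share of summed cGAMP plus half ATP and half GTP signals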
Active calls of the source: *. Shown is part of a subset that was picked to be rich in hits.

SMILES	mcGAS RapidFire
O=C(O)COc1cc(Cl)c(Cl)cc1Cl	98.2*
CCN(CC)P1(=S)C(N(C)C)=Nc2ccc(Br)cc21 (centres undefined)	1.2
O=C(O)COc1ccc(Cl)cc1Cl	95.7*
Oc1cc(Cl)ccc1Oc1ccc(Cl)cc1Cl	-18.4
CN1C(=C2C=NN(C)P2(=S)N2CCCC2)C(C)(C)c2ccccc21 (centres undefined)	-16.6
O=[N+]([O-])c1ccc(O)c(Cl)c1	9.0
CCCCCCC(C)OC(=O)COc1ccc(Cl)cc1Cl (centres undefined)	-7.9
O=C(c1cc([N+](=O)[O-])c[nH]1)C(Cl)(Cl)Cl	-8.6
CCCn1c(C)c(C(=O)NC2CC2)c2cc(OC)ccc21	-1.7
CCC(CC)n1ncc(C(=O)O)c1C	3.4
Cc1cc(NC(=O)c2cccn(Cc3cccc(F)c3)c2=O)c2ccccc2n1	-2.6
CSc1ccc(C(=O)C2CCCN(CCC(=O)O)C2)cc1 (centres undefined)	1.2
Cc1ccoc1C(=O)N1[C@H]2CCNC[C@@H]1CC2	-30.9
O=Cc1ccc(N2CCNCC2)s1	-4.5
